Test results taken from PubChem BioAssay AID652054 (National Center for Advancing Translational Sciences (NCATS), 2013).
Screen size: about 360,000 compounds; about 9,100 (2.5%) were called active. Inconclusive results (about 4%) are left out. Cut-off read from the data, not from the text of the source: active = max response below about -50%; inconclusive = no clear call, values can overlap the other calls; inactive = above that. This excerpt belongs to a sample that is enriched for actives.

Molecular target: D(3) dopamine receptor (Homo sapiens) (UniProt P35462)
Sequence (P35462 whole entry, looked up): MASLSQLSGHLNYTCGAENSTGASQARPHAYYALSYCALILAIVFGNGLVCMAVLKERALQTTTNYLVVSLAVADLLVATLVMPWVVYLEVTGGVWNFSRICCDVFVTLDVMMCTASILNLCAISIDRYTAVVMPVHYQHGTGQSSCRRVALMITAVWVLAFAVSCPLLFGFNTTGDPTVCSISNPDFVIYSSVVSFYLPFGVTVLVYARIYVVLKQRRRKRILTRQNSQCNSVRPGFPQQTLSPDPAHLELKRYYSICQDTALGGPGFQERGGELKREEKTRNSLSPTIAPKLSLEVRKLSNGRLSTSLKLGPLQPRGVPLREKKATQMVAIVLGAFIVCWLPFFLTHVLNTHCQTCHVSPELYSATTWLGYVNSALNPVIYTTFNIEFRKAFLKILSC
Experiment: qHTS of D3 Dopamine Receptor Antagonist: qHTS
Conditions: D3R cells, DiscoveRx beta-arrestin luminescence, antagonist mode; hits give low values
How it was run: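 Cells expressing the human receptor were seeded at 1500 cells/well, incubated overnight at 37 degrees C in 5% CO2, then exposed to library compounds with dopamine controls for 90 minutes at 37 degrees C before luminescent detection.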
% is set by controls: 0 for no effect and ±100 for the full control effect.

SMILES | max response, negative = inhibition
Cc1ccc(C(=O)Nc2c(-c3ccccc3)[nH][nH]c2=O)cc1 | -20.8% (inactive)
O=C(Cn1cc(-c2nnnn2-c2ccc(Cl)cc2)c(=O)c2ccccc21)c1ccccc1 | 36.4% (inactive)
CCn1c(COc2ccc(OC)cc2)nnc1SCC(=O)Nc1cc(OC)ccc1OC | 5.77% (inactive)
COc1cc(=O)[nH]c(=O)n1C(=O)Cc1ccccc1 | -54.3% (active)
CC(=O)Nc1cc(-c2ccccc2N(C)C)cn2c(-c3ccc(F)c(Cl)c3)cnc12 | -55.6% (active)
COc1cnc(-c2ccccn2)nc1Oc1ccc(C(C)(C)C)cc1 | -52.8% (active)
CCc1cc(-c2nnn(CCC3COCCO3)c2CC)ccc1-c1cn(Cc2ccc3ccccc3c2)nn1 (configuration not stated) | -10.8% (inactive)
CC(=O)NC1C(Oc2ccc(C=O)cc2)OC(COC(C)=O)C(OC(C)=O)C1OC(C)=O (configuration not stated) | 14.4% (inactive)
CCOc1ccc(CN2CCCN(C)CC2)cc1 | -29.1% (inactive)
O=C(CCN1CCc2ccccc2C(O)(c2ccccc2)C1)c1ccc2c(c1)OCCO2 (configuration not stated) | -73.7% (active)
Cc1ccc(CNCc2ccc3c(c2)OCO3)c(C)c1 | -3.23% (inactive)
COC(=O)c1ccc(CN2CCC(CO)(Cc3ccc(OC)cc3)CC2)cc1 | -62.3% (active)
CC(C)C[C@H]1CNC(=S)N1C[C@H]1CCCN1C[C@H](Cc1ccc(O)cc1)N1C[C@H](Cc2ccc(O)cc2)N(CC2CCCCC2)C1=S | 4.99% (inactive)
COc1ccccc1CNC(=O)CN1CCC(n2cnc3cc(F)ccc32)CC1 | -0.289% (inactive)
CN1CCN(CCCNC(=O)c2cc3c(=O)oc4ccccc4c3s2)CC1 | 0% (inactive)
COC(=O)C1=C(C)NC2=C(C(=O)c3ccccc32)C1c1ccc(-c2ccc(C(=O)O)cc2)o1 (configuration not stated) | -75.7% (active)
CCC1CCCCN1C(=S)Nc1ccc(C(C)=O)cc1 (configuration not stated) | 4% (inactive)
COc1ccccc1-c1cc2nc(NCc3cccc(Cl)c3)ccn2n1 | 7.72% (inactive)
COc1ccccc1N1CCN(Cc2cc(OC)c3c(c2)OCO3)CC1 | -91.2% (active)
Cc1ccc2cccc([N+](=O)[O-])c2n1 | 0% (inactive)
COc1cc(C(O)c2nc(-c3cccc(C(=O)O)c3)cs2)ccc1F (configuration not stated) | 5.94% (inactive)

SMILES | max response, negative = inhibition
COc1ccccc1N1CCN(/N=C\C(Br)=C\c2ccccc2)CC1 | -13.9% (inactive)
CC1(C)OC(=O)C2=C(C[C@@H](C3CC3)O[C@H]2CCc2cccc(Cl)c2)O1 | 12.7% (inactive)
CCOc1ccc(CCN2C(=O)C(=O)N([C@@H](CC(C)C)CN3CCC[C@H]3CN3C(=O)C(=O)NC[C@@H]3Cc3ccccc3)C[C@@H]2CC(C)C)cc1 | 2.39% (inactive)
CCCc1ccc(OCC(O)CN2CCN(CCO)CC2)cc1 (configuration not stated) | 6.19% (inactive)
COc1cc(C(=O)NC2CCN(Cc3ccccc3)CC2)cc(Cl)c1OC(C)C | -71.6% (active)
O=C(NCc1cccnc1)c1ccc2nc([C@@H]3O[C@H](CO)[C@H](O)[C@H](O)[C@H]3O)[nH]c2c1 | 40.4% (inactive)
CC(=O)c1cccc(-c2cnc3c(NC=O)cc(-c4ccc(N5CCN(C)CC5)cc4)cn23)c1 | 13.5% (inactive)
CCN1CCN(C(=O)c2cc3cc4ccc(OC)cc4nc3s2)CC1 | -89.5% (active)
O=C(c1ccc(-c2ccccc2)cc1)C1CCCN(C(=O)c2cncs2)C1 (configuration not stated) | -57.7% (active)
Cn1c(CCCOc2ccc(Cl)cc2Cl)n[nH]c1=S | 10.4% (inactive)
CCn1c(O)c(N=NC2=NC(=O)CS2)c2cc(C)ccc21 | -90.2% (active)
Cc1cccc(NC(=O)c2cc(S(=O)(=O)N3CCC4(CC3)OCCO4)ccc2F)c1 | -11.3% (inactive)
CCNC(=O)C1(C)CCCN1C(=O)c1ccc(N(C)C)cc1 (configuration not stated) | 6.44% (inactive)
CC(=O)Nc1ccc(NC(=O)COc2ccccc2C(=O)Nc2cccc(Cl)c2Cl)cc1 | -0.418% (inactive)
CC(=O)c1ccc(-c2cnc3c(NC=O)cc(-c4cccc(NS(C)(=O)=O)c4)cn23)cc1 | 127% (inactive)
COc1ccc(NC(=O)CSc2nc(C)cs2)cc1 | 5.34% (inactive)
CCOC(=O)[C@]12CCCC=C1N(CCC1=CCCCC1)C(=O)[C@H](CC(=O)N1CCOCC1)C2 | -20.5% (inactive)
CCN(CC)CCCSc1nc2ccccc2s1 | -73.9% (active)
CCOc1ccc(C(=O)Nc2nccs2)cc1[N+](=O)[O-] | 2.71% (inactive)
Cn1c(NCc2cccnc2)nc2cc(-c3ccc(F)cc3)sc2c1=O | 0% (inactive)
O=C(Nc1ccc(Cl)cc1)c1csc([C@H]2C[C@H](O)[C@@H](CO)O2)n1 | 0% (inactive)

SMILES | max response, negative = inhibition
COc1ccc(N2CCN(Cc3ccc(Br)s3)CC2)cc1 | -54.8% (active)
COc1ccc2[nH]cc(CCN3C(=O)c4ccc(C(=O)O)cc4C3=O)c2c1 | 11.7% (inactive)
COc1cc(NC(=O)COc2ccccc2Cl)ccc1NC(=O)C(C)C | -74% (active)
CC(=O)Nc1ccc(Nc2c([N+](=O)[O-])cc(S(C)(=O)=O)cc2[N+](=O)[O-])cc1 | -15.9% (inactive)
Cc1c(C(=O)NC(C)C2CC3CCC2C3)cccc1[N+](=O)[O-] (configuration not stated) | 10.2% (inactive)
Cc1ccc(N2C(=O)CC(NCc3ccc4c(c3)OCO4)C2=O)cc1Cl (configuration not stated) | -53.6% (active)
CC1(C(=O)NCc2ccco2)Cc2c(-c3ccc4c(c3)OCO4)ccnc2O1 (configuration not stated) | 5.33% (inactive)
COc1cccc(-c2nc(CS(=O)CC(=O)NCc3ccc(F)cc3)c(C)o2)c1 (configuration not stated) | -12.9% (inactive)
CCN(CC)CCNc1ccc(Cl)cc1[N+](=O)[O-] | -86.2% (active)
CCOC(=O)[C@]12CCCC=C1N(CCC1=CCCCC1)C(=O)[C@H](CC(=O)N1CCN(C(=O)c3ccco3)CC1)C2 | 0% (inactive)
CCNC(=O)C1(C)CCN(C(=O)c2ccccc2)C1 (configuration not stated) | 0% (inactive)
O=C(Nc1ccc(C(=O)O)cc1)/C(=C/c1ccc([N+](=O)[O-])cc1)NC(=O)c1ccccc1 | -12.4% (inactive)
O=C1C=C(c2ccc(Cl)cc2)C(=O)N1Nc1ccccc1 | -22.9% (inactive)
O=C(CSc1cccc[n+]1[O-])c1ccc(Cl)cc1 | -3.66% (inactive)
COc1ccc(CNC(=O)c2ccc(-c3cccnc3)c3ccoc23)cc1OC | 57.4% (inactive)
CC(=O)NC(c1ccccc1)c1nc(-c2ccccc2C)cs1 (configuration not stated) | -13.7% (inactive)
COc1ccc2nc(-c3ccccn3)ccc2c1 | -12.3% (inactive)
CCC(C)C(CO)NC(=O)/C=C/[C@H]1O[C@@H](n2cnc3c(NC(=O)c4ccccc4)ncnc32)[C@H](O)[C@@H]1O (some centres not stated) | 10.7% (inactive)
CC(=O)Nc1cccc(Nc2ccc(C#N)cc2)c1 | 1.07% (inactive)
Cc1cc2nc(-c3ccc(F)cc3)c(Cc3ccsc3)n2c(C)c1Br | 28.2% (inactive)
CCOC(=O)N1CCN(CCC(=O)Nc2ccccc2)CC1 | -15.4% (inactive)

SMILES | max response, negative = inhibition
CCOC(=O)C1C(=O)NCC1c1ccccc1 (configuration not stated) | -22.2% (inactive)
CCN(c1ccccc1)S(=O)(=O)c1cc(C(=O)NCc2ccccn2)ccc1C | 4.76% (inactive)
CCCCN(C(C)=O)c1ccc2c(c1)C1CC2CCN1Cc1ccccc1 (configuration not stated) | -22% (inactive)
Cc1ccc(S(=O)(=O)N2CC[C@H]3[C@@H](C2)C(=O)C[C@@H](c2ccccc2)N3S(=O)(=O)c2ccc(C)cc2)cc1 | -19.4% (inactive)
CC(C)C1Cc2[nH][nH]c(=O)c2C(c2ccc(Cl)cc2)O1 (configuration not stated) | -0.765% (inactive)
C[C@H]1Cn2cnc(C(=O)N[C@@H](Cc3c[nH]c4ccccc34)C(=O)OC(C)(C)C)c2C(=O)N1 | 5.11% (inactive)
CC(=O)Nc1cccc(-c2cc3nc(NCc4cccnc4)n(C)c(=O)c3s2)c1 | 17.6% (inactive)
O=C(COc1cccc(-n2cnnn2)c1)NCCC1=CCCCC1 | -5.35% (inactive)
CC(C)(C(=O)N1CCC1(C)C(=O)NS(=O)(=O)c1ccc(Br)cc1)c1ccccc1 (configuration not stated) | 11.9% (inactive)
CCCc1nc2ccccc2n1C(C)C(=O)NC(C)(C)C (configuration not stated) | -12.7% (inactive)
O=C(CNC(=O)c1ccc2ccccc2c1)Nc1ncccc1O | 8.18% (inactive)
CC(OC(=O)c1ccc(NC(=O)CC#N)cc1)C(=O)Nc1ccc(S(=O)(=O)N2CCCC2)cc1 (configuration not stated) | 2.56% (inactive)
Cc1ccc(N=Cc2c(O)n(-c3nccs3)c(=O)c3ccccc23)c(C)c1 | 7.33% (inactive)
COc1ccc(C(CNC(=O)COc2ccccc2OC)N2CCCCC2)cc1 (configuration not stated) | -53.8% (active)
Cc1ccc(N2CCN(S(=O)(=O)c3ccc(F)cc3)CC2)c(C)c1 | -54.7% (active)
CCCCCCN1CCN(C2CN(Cc3cn(Cc4ccc(F)cc4)nn3)S(=O)(=O)C2)CC1 (configuration not stated) | 3.43% (inactive)
CN1CCN(C2Cc3ccc(Cl)cc3Sc3ccc(F)cc32)CC1 (configuration not stated) | -88% (active)
Cc1cccc(S(=O)(=O)N(C)C[C@H]2OCc3cnnn3CCCC(=O)N([C@@H](C)CO)C[C@H]2C)c1 | 19.6% (inactive)
C#CCN(C[C@@H]1[C@@H](OC(=O)NC2CC2)[C@@H](OC(=O)NC2CC2)Cn2c(=O)ccc(=O)n21)S(=O)(=O)c1ccc(C)cc1 | 13.1% (inactive)
